Publication PMC7862700, “An all-to-all approach to the identification of sequence-specific readers for epigenetic DNA modifications on cytosine”

Columns and labels:
Assay in all cases: DAPPL (digital affinity profiling via proximity ligation, sequencing); 10 mM Tris-HCl pH 7.5, 50 mM NaCl, 1 mM DTT, 4% glycerol, room temperature, 30 min; GST-TFs on glutathione beads, 16-mer random dsDNA library, 0.1% formaldehyde crosslink after washing; high values mean tight binding
Conditions in all cases: protein: recombinant; tags: N-terminal GST; dsDNA, one strand shown
GABPA = target: T1, GABPA (Homo sapiens, UniProt Q06546 1-454)
T1 sequence: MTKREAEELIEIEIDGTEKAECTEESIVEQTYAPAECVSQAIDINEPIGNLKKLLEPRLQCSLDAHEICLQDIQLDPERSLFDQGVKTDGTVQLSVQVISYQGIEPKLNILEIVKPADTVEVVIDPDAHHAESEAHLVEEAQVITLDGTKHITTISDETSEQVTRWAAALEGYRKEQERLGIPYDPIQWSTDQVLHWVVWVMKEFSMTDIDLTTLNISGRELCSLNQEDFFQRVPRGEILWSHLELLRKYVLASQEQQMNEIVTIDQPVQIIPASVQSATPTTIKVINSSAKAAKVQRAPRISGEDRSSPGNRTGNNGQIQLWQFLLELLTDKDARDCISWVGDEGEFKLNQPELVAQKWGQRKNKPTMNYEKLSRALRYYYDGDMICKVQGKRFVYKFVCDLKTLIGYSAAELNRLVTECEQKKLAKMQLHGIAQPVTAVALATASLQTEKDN
Procedure, shortened: (§1)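 GST fusions of human transcription factors were expressed in yeast and captured with glutathione beads. Once given DNA barcodes and pooled alongside a tag-only sample, they were incubated for 30 min at room temperature with 200 nmole of a random double-stranded 16-mer DNA library in Tris/NaCl/DTT/glycerol buffer, then washed, crosslinked (0.1% formaldehyde), proximity-ligated, PCR-amplified and sequenced on an Illumina NextSeq500. The binding signal of each hexamer is its read frequency for a factor divided by its frequency for the tag-only sample.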

EHF = target: T2, EHF (Homo sapiens, UniProt Q9NZC4 1-300)
T2 sequence: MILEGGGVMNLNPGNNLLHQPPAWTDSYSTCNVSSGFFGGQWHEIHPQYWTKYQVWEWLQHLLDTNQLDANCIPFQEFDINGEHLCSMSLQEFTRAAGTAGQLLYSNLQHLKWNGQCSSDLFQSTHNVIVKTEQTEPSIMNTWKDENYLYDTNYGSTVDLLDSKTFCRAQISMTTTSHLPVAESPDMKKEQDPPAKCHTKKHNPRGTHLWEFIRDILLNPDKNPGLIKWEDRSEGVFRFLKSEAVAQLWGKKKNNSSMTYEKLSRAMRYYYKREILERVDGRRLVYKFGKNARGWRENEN
Procedure, shortened: as §1

ELK3 = target: T3, ELK3 (Homo sapiens, UniProt P41970 1-407)
T3 sequence: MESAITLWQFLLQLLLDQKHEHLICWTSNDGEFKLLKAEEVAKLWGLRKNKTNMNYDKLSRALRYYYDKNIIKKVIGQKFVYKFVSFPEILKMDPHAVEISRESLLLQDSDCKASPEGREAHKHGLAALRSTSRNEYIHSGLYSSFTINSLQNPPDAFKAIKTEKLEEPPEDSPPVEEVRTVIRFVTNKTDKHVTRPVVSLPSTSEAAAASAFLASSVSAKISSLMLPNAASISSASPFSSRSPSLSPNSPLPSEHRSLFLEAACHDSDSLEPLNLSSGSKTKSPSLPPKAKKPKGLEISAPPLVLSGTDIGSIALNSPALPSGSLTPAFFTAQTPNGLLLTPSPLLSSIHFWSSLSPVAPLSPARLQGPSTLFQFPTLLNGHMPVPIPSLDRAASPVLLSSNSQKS
Procedure, shortened: as §1

ETV5 = ETV5 (Homo sapiens, UniProt P41161 1-510)
Chain of ETV5 (P41161 whole entry): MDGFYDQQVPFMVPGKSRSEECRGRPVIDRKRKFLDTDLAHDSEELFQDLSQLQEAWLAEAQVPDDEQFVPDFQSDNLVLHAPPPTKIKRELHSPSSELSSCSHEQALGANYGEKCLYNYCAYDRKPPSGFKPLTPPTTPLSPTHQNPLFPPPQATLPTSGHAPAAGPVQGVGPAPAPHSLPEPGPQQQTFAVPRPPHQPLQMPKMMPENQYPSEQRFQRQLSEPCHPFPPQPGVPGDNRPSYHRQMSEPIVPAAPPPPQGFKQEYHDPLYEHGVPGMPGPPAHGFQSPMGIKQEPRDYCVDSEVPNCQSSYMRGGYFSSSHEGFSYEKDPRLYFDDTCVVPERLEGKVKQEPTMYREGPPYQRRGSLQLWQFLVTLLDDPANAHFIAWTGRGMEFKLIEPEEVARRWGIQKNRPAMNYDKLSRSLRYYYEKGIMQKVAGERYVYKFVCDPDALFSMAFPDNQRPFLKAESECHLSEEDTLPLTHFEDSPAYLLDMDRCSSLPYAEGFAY
Procedure, shortened: as §1

ELF4 = ELF4 (Homo sapiens, UniProt Q99607 1-663)
Chain of ELF4 (Q99607 whole entry): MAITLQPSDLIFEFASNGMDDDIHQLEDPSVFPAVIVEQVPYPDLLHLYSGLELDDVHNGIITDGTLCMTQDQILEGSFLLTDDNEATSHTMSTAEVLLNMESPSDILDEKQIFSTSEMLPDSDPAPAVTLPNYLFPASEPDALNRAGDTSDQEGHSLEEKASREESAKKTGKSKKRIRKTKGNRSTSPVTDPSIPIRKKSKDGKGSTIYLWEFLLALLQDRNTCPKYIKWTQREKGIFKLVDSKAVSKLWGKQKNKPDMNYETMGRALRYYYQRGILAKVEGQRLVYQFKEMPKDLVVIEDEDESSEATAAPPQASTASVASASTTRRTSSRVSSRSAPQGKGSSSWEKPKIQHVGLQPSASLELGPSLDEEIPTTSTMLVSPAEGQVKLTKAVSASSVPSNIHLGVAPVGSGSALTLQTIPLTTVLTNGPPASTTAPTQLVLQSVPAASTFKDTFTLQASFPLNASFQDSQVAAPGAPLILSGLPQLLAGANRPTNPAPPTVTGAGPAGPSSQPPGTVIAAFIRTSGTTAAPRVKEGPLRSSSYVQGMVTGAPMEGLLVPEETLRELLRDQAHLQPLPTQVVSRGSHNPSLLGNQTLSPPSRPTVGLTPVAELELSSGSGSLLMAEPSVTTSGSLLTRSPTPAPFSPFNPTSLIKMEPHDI
Procedure, shortened: as §1

ELK4 = target: T4, ELK4 (Homo sapiens, UniProt P28324-2 1-405)
T4 sequence: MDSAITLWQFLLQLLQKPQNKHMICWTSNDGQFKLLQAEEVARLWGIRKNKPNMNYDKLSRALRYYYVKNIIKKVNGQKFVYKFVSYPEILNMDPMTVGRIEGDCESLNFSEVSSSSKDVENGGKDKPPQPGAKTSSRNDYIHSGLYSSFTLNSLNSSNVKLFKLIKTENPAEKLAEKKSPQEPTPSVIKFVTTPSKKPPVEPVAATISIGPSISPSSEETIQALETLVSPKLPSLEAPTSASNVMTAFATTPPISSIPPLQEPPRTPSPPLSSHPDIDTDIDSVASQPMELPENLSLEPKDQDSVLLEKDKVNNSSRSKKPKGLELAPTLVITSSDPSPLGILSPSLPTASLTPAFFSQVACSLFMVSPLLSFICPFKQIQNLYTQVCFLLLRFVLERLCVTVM
Procedure, shortened: as §1

ELF3 = target: T5, ELF3 (Homo sapiens, UniProt P78545 1-371)
T5 sequence: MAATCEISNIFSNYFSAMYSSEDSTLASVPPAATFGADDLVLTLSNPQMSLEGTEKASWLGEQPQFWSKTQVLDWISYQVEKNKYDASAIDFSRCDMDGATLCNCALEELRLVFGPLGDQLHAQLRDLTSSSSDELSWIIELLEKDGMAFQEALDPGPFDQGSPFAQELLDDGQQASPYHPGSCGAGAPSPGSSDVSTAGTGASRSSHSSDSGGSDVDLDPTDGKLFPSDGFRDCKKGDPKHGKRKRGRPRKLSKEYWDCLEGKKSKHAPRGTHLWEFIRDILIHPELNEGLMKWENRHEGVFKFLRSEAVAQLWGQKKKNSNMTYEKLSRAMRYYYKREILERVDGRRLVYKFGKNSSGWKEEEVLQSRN
Procedure, shortened: as §1

ETV1 = ETV1 (Homo sapiens, UniProt P50549 1-477)
Chain of ETV1 (P50549 whole entry): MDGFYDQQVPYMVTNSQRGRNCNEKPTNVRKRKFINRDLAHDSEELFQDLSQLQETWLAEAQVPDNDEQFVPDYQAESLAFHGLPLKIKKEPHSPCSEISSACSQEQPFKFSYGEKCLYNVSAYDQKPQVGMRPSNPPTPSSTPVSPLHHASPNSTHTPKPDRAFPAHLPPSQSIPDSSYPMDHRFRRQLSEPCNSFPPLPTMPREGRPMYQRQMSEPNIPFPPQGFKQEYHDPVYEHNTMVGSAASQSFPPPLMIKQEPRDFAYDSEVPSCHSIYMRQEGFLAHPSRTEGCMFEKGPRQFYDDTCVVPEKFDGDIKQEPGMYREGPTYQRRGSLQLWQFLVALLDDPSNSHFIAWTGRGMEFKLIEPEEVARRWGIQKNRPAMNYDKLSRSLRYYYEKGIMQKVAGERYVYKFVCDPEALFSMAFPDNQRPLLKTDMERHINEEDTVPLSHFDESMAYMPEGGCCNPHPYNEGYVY
Procedure, shortened: as §1

ERF = target: T6, ERF (Homo sapiens, UniProt P50548 1-548)
T6 sequence: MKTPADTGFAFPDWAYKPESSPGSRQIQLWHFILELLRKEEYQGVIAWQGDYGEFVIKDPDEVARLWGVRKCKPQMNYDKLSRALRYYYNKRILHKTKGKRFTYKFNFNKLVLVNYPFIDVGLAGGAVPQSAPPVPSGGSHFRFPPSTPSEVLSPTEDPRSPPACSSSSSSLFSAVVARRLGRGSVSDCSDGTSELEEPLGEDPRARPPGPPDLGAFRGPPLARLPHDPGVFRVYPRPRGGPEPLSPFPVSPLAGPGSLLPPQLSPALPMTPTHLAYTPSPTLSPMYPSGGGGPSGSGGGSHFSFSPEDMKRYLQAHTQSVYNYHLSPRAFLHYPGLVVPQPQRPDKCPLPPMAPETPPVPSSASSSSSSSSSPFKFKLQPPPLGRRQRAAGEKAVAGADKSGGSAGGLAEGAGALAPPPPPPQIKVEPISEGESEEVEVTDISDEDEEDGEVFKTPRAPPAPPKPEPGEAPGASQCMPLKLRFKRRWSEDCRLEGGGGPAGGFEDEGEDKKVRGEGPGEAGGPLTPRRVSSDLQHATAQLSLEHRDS
Procedure, shortened: as §1

ETV7 = target: T7, ETV7 (Homo sapiens, UniProt Q9Y603 1-341)
T7 sequence: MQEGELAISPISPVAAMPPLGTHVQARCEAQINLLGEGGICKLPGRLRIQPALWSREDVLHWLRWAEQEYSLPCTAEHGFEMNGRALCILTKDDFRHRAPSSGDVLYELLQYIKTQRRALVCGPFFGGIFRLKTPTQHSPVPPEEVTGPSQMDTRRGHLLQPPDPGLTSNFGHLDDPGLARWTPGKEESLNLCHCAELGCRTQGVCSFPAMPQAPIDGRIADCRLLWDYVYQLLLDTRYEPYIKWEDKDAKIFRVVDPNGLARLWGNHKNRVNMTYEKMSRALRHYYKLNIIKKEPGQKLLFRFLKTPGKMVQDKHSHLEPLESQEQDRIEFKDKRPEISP
Procedure, shortened: as §1

ETV3 = target: T8, ETV3 (Homo sapiens, UniProt P41162-2 1-143)
T8 sequence: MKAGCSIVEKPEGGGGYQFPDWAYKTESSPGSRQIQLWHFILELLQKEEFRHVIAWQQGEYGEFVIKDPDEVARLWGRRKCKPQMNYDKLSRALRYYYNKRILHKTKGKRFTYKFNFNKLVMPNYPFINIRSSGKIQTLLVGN
Procedure, shortened: as §1

ETV6 = ETV6 (Homo sapiens, UniProt P41212 1-452)
Chain of ETV6 (P41212 whole entry): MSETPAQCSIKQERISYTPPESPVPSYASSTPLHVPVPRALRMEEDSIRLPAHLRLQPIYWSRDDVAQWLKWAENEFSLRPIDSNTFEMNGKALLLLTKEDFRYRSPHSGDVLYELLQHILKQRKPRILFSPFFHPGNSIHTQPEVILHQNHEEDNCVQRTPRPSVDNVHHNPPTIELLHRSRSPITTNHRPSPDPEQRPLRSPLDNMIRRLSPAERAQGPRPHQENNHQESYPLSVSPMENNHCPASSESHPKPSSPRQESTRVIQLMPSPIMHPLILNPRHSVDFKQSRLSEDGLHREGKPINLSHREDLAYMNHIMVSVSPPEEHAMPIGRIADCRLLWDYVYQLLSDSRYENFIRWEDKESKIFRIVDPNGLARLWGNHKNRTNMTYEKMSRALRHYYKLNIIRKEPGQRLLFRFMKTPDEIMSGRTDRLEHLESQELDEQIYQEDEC
Procedure, shortened: as §1

ELK1 = target: T9, ELK1 (Homo sapiens, UniProt P19419 1-428)
T9 sequence: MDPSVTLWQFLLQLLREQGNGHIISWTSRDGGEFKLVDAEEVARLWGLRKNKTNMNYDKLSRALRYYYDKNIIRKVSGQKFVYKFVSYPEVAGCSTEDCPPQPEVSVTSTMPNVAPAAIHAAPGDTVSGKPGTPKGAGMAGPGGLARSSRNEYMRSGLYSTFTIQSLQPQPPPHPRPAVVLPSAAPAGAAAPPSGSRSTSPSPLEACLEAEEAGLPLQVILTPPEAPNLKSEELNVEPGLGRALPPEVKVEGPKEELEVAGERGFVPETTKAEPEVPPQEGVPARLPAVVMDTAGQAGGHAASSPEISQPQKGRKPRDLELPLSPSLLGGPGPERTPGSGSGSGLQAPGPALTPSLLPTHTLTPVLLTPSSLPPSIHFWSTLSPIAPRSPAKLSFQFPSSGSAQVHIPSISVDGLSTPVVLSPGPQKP
Procedure, shortened: as §1

ERG = target: T10, ERG (Homo sapiens, UniProt P11308 1-479)
T10 sequence: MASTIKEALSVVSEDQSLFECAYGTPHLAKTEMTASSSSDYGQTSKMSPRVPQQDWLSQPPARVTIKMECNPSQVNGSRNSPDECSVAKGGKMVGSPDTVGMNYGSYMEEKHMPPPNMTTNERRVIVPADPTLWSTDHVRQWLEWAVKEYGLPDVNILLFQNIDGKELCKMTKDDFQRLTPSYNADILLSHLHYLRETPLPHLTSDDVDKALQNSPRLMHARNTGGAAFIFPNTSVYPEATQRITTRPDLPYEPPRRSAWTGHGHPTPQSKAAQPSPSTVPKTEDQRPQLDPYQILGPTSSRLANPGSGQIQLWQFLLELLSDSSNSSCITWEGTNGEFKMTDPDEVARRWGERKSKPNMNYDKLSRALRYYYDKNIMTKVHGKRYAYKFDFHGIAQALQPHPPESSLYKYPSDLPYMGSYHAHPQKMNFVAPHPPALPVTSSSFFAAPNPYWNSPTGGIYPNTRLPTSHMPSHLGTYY
Procedure, shortened: as §1

SPIB = SPIB (Homo sapiens, UniProt Q01892 1-262)
Chain of SPIB (Q01892 whole entry): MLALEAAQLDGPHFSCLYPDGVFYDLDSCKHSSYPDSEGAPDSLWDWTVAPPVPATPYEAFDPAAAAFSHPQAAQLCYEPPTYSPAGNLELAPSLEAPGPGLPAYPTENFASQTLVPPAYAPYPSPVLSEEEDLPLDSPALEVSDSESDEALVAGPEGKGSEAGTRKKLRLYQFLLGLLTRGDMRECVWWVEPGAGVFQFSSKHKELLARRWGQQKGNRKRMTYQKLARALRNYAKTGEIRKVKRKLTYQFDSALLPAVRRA
Procedure, shortened: as §1

ETS2 = target: T11, ETS2 (Homo sapiens, UniProt P15036 1-469)
T11 sequence: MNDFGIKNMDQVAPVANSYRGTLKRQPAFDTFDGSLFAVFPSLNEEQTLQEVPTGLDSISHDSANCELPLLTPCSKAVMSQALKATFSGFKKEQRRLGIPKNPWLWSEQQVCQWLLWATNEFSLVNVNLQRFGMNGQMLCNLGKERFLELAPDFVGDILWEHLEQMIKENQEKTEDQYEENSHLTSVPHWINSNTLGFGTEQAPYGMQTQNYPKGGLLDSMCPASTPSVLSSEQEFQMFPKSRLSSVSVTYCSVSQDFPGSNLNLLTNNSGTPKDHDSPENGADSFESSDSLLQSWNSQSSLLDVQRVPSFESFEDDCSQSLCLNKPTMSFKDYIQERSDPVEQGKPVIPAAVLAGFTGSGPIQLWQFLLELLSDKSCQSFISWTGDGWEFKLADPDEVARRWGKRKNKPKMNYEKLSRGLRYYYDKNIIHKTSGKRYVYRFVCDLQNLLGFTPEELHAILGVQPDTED
Procedure, shortened: as §1

SPDEF = target: T12, SPDEF (Homo sapiens, UniProt O95238 1-335)
T12 sequence: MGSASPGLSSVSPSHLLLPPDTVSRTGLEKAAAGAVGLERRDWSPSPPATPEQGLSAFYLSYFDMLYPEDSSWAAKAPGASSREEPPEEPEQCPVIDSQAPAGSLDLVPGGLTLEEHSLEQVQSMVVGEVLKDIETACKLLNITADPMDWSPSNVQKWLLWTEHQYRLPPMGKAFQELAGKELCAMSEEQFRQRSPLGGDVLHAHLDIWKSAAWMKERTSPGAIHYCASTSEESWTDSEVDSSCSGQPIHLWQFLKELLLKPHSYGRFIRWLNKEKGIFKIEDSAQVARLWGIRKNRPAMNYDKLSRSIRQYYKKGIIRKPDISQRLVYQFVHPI
Procedure, shortened: as §1

Sequence	binding signal (GABPA)	binding signal (EHF)	binding signal (ELK3)	binding signal (ETV5)	binding signal (ELF4)	binding signal (ELK4)	binding signal (ELF3)	binding signal (ETV1)	binding signal (ERF)	binding signal (ETV7)	binding signal (ETV3)	binding signal (ETV6)	binding signal (ELK1)	binding signal (ERG)	binding signal (SPIB)	binding signal (ETS2)	binding signal (SPDEF)
AGAAGT	1.05 fold enrichment (6-mer frequency, TF over GST control)	1.06 fold enrichment (6-mer frequency, TF over GST control)	1.11 fold enrichment (6-mer frequency, TF over GST control)	1.09 fold enrichment (6-mer frequency, TF over GST control)	1.06 fold enrichment (6-mer frequency, TF over GST control)	1.16 fold enrichment (6-mer frequency, TF over GST control)	1.05 fold enrichment (6-mer frequency, TF over GST control)	1.05 fold enrichment (6-mer frequency, TF over GST control)	1.05 fold enrichment (6-mer frequency, TF over GST control)	1.13 fold enrichment (6-mer frequency, TF over GST control)	1.01 fold enrichment (6-mer frequency, TF over GST control)	1.07 fold enrichment (6-mer frequency, TF over GST control)	–	–	–	–	–
TGGGAA	1.05 fold enrichment (6-mer frequency, TF over GST control)	1.04 fold enrichment (6-mer frequency, TF over GST control)	1 fold enrichment (6-mer frequency, TF over GST control)	1.04 fold enrichment (6-mer frequency, TF over GST control)	–	–	1.13 fold enrichment (6-mer frequency, TF over GST control)	–	1.04 fold enrichment (6-mer frequency, TF over GST control)	1.09 fold enrichment (6-mer frequency, TF over GST control)	–	1.17 fold enrichment (6-mer frequency, TF over GST control)	1.08 fold enrichment (6-mer frequency, TF over GST control)	1.02 fold enrichment (6-mer frequency, TF over GST control)	1.05 fold enrichment (6-mer frequency, TF over GST control)	1.02 fold enrichment (6-mer frequency, TF over GST control)	1.01 fold enrichment (6-mer frequency, TF over GST control)
